Screens (PubChem BioAssay)
CSC inhib = blocks cancer stem cells; actives 1.1% (n = 300,000); inhibition, % at 7.5 µM; cancer stem cell-like cells viability, luminescence; in the data active means inhibition above about 75%; tested in HMLE shEcad cells
697 NFkB inh = inhibitors of the PMA/ionomycin-induced NF-kB reporter in 697 B cells. inhibition, % at 4 µM. 697 B-cell NF-kB luciferase reporter, 16 h. actives 0.33% (n = 330,000); in the data active means inhibition above about 35%
Gli-Sufu antag = Gli-Sufu pathway antagonism. Sufu-KO-LIGHT fibroblasts, Gli luciferase reporter luminescence. inhibition, % at 5 µM. actives 0.74% (n = 340,000);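 active means inhibition above about 55%, limit read from the data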;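 further: 0% = DMSO-treated cells and 100% = wells with medium but no cells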
Mdm2 MdmX PPI = disrupts the human Mdm2-MdmX interaction. O15151+Q00987. SaOS-2 split-luciferase Mdm2/MdmX complementation, luminescence. inhibition, % at 8 µM. actives 3% (n = 330,000). AID 485346;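 active means inhibition of at least 50% at 8 µM in the primary screen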
Target sequence (O15151 whole entry, looked up): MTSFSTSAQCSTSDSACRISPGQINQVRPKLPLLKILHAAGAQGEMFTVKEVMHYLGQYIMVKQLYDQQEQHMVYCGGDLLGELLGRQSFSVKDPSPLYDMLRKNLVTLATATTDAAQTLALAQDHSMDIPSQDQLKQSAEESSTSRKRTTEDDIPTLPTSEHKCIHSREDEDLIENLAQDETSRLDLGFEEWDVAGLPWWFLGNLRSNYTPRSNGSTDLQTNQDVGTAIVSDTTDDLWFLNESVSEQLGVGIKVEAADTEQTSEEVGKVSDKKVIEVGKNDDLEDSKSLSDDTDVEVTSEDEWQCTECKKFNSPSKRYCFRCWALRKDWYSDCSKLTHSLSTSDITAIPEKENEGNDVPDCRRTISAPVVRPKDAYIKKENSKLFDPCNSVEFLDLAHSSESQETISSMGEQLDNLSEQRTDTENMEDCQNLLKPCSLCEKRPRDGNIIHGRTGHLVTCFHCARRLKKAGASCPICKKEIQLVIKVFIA
Target sequence (Q00987 whole entry, looked up): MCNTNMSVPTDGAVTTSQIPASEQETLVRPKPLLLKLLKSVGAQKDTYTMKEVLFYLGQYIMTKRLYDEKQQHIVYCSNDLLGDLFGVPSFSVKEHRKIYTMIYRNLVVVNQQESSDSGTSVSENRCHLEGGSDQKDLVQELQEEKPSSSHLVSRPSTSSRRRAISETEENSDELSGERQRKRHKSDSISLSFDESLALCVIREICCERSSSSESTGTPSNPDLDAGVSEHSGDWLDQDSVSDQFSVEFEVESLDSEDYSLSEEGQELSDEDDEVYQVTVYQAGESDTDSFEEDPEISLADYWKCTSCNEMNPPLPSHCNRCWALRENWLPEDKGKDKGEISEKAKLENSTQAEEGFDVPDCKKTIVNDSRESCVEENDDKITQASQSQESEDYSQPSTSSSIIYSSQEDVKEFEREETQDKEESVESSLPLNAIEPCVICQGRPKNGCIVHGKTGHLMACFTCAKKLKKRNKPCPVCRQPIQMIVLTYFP
Jurkat NFkB inh = inhibitors of the PMA/ionomycin-induced NF-kB reporter in Jurkat cells. actives 0.53% (n = 330,000). inhibition, % at 4 µM. PMA/ionomycin-induced NF-kB luciferase reporter, luminescence; in the data active means inhibition above about 50%
aSyn UTR inh = 5' untranslated region of α-synuclein, MLPCN primary screen; alpha-synuclein 5'UTR reporter, inhibitor activity; AID 1813; inhibition, % (tested at 7.5 µM); actives 0.82% (n = 300,000); in the data active means inhibition above about 60%;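 further: H4 neuroglioblastoma cells stably carrying SNCA 5'UTR luciferase fusion; 0% = DMSO wells and 100% = positive control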
Mdm2 MdmX conf = confirmation of human Mdm2/MdmX interaction inhibitors; shares compounds with Mdm2 MdmX PPI; Mdm2-MdmX binding, luminescent assay; inhibition, % at 8 µM; actives 55% (n = 10,000); in the data active means inhibition above about 40%
Full FLuc ctr = counter-screen for Mdm2/MdmX inhibitors: full-length luciferase | shares compounds with Mdm2 MdmX PPI | SaOS-2 full-length luciferase counterscreen, luminescence | inhibition, % at 8 µM | actives 77% (n = 6,200);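 active means mean inhibition at 8 µM reaching about 37%, which flags the compound as non-specific, limit read from the data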;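 further: p53-null SaOS-2 cells with luciferase driven by a doxycycline-inducible promoter; compound on cells about two nights before reading with doxycycline added after day one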
Gli antag conf = Gli-SUFU antagonism confirmation, single concentration; inhibition, % at 5 µM; actives 40% (n = 2,500); Sufu-KO-LIGHT cells, Gli luciferase reporter, luminescence; shares compounds with Gli-Sufu antag; AID 602428;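 active means mean inhibition at 5 µM reaching about 45%, limit read from the data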;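 further: plate controls were DMSO-treated cells for no effect and wells lacking cells for full effect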
SufuKO cytotox = cytotoxic in Gli-SUFU antagonist counter-screen; AID 651994; Sufu-KO-LIGHT cells cytotoxicity, ATP luminescence; actives 32% (n = 2,500); cytotoxicity, % at 5 µM; shares compounds with Gli-Sufu antag;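 active means mean cytotoxicity at 5 µM above about 25%, limit read from the data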;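 further: cells exposed to compound overnight for roughly 16 to 18 hours; plate controls were DMSO wells with cells for no effect and medium without cells for full effect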
Wnt3a cs = inhibits Wnt3a reporter, counter-screen for Gli-SUFU antagonists; shares compounds with Gli-Sufu antag; Wnt-LIGHT cells, Wnt3a-driven luciferase reporter, luminescence; inhibition, % at 6.25 µM; actives 20% (n = 2,500);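 active means mean inhibition above about 25%, limit read from the data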
An asterisk follows results filed as active; . = not tested or not shown; + = active, no number. An excerpt weighted towards active compounds, which were near 4.5% of everything screened.

SMILES | CSC inhib | 697 NFkB inh | Gli-Sufu antag | Mdm2 MdmX PPI | Jurkat NFkB inh | aSyn UTR inh | Mdm2 MdmX conf | Full FLuc ctr | others
Cc1ccc(Oc2cc(NC(=O)CCCn3nc([N+](=O)[O-])cc3C)cc([N+](=O)[O-])c2)cc1 | 40 | 23 | 4 | 10 | 11 | 9 | . | .
Cc1cc(CN2CCC(n3nccc3NC(=O)c3ccccc3Cl)CC2)cc(C)c1O | -10 | 2 | 29 | -7 | 6 | 4 | . | .
CCC(=O)C1CCCN(C(=O)c2ccc3nc(-c4cccc(OC)c4)oc3c2)C1 (centres undefined) | -4 | -158 | -44 | 7 | -90 | -85 | . | .
Cc1nc(SCC(=O)Nc2ccccc2C(F)(F)F)c(C#N)c(C)c1CC(=O)c1ccc(Br)cc1 | 33 | -9 | . | 53* | 2 | -15 | 10 | .
O=[N+]([O-])c1cccc(-c2cc3cccc[n+]3cc2-c2cccc([N+](=O)[O-])c2)c1 | -3 | -35 | 9 | 19 | 1 | 1 | . | .
CCCCN(CC)CCCNC(=O)c1cc2c(-c3ccc(OC)c(OC)c3)nn(C)c2s1 | -2 | 1 | 56* | 57* | -48 | -47 | 67* | 82* | Gli antag conf=17;SufuKO cytotox=11;Wnt3a cs=-14
CCOc1ncccc1C(=O)N1CCN(c2cc(Cl)ccc2C)CC1 | 57 | -1 | 51 | 61* | 46 | 57 | 59* | 81* | Gli antag conf=38;SufuKO cytotox=54*;Wnt3a cs=-55
O=C(Nc1ccccc1Cc1ccccc1)c1ccccc1NS(=O)(=O)c1ccc(Cl)s1 | + | 2 | 59* | 93* | 12 | 23 | 92* | 21 | Gli antag conf=63*;SufuKO cytotox=30*;Wnt3a cs=57*
CCc1c(C)sc2nc(C(C)C)nc(SCC(=O)N3CCc4ccccc4C3)c12 | 192* | -11 | 83* | 95* | -3 | -1 | 58* | 74* | Gli antag conf=85*;SufuKO cytotox=41*;Wnt3a cs=13
COc1ccc(CNS(=O)(=O)c2csc(C(N)=O)c2)cc1OC | 2 | -11 | 55* | -12 | 0 | -9 | . | . | Gli antag conf=22;SufuKO cytotox=3;Wnt3a cs=-25
FC(F)(F)c1ccc(Oc2ccccc2Cl)nc1 | -2 | 0 | 1 | 6 | 8 | 10 | . | .
Cc1ccc(C(=O)N(C)CC(=O)Nc2cccc(F)c2)cc1S(=O)(=O)N1CCCCC1 | . | 22 | 7 | -5 | 0 | 13 | . | .
CCN(CC)c1ccc(CNc2nc3ccccc3n2CCN2CCCCC2)cc1 | 78* | -41 | 67* | 89* | 10 | -6 | 48* | 77* | Gli antag conf=42;SufuKO cytotox=23;Wnt3a cs=16
O=C1OCCC1Sc1nnc(-c2ccc(Cl)cc2Cl)o1 (centres undefined) | -4 | 35 | 53 | 77* | 24 | 90* | 62* | 49* | Gli antag conf=67*;SufuKO cytotox=12;Wnt3a cs=78*
CC1CCN(Cc2c(C(=O)N/N=C/c3ccccc3O)nnn2-c2nonc2N)CC1 | . | -13 | 52 | 69* | 36 | 65* | 80* | 32 | Gli antag conf=62*;SufuKO cytotox=23;Wnt3a cs=27*
COc1ccc(O)c(/C=N/NC(=O)c2ccc(CSc3nc(C)cc(C)n3)cc2)c1 | 110* | -30 | 63* | 77* | 27 | 19 | 74* | 31 | Gli antag conf=48*;SufuKO cytotox=19;Wnt3a cs=41*
O=C(c1ccc(N2CCCCC2)c([N+](=O)[O-])c1)N1CCN(S(=O)(=O)c2ccccc2)CC1 | 0 | 15 | -2 | 25 | 10 | 4 | . | .
COC(=O)c1sc(NC(=O)c2cc(-c3ccccc3)nc3ccccc23)c(C#N)c1C | 0 | 21 | 69* | 95* | -6 | 27 | 92* | 35 | Gli antag conf=82*;SufuKO cytotox=31*;Wnt3a cs=62*
Cc1cccc(-n2ncc3c2CCCC3NC(=O)CN2CCOC2=O)c1C (centres undefined) | -3 | -1 | -11 | 10 | 4 | 9 | . | .
CC(=O)OCC1(C)CN(c2ccccc2)N(C(=O)c2ccc(C(C)(C)C)cc2)C1=O (centres undefined) | . | . | -20 | . | . | -1 | . | .
Cc1ccc(NC(=S)N(CCCN2CCCC2)Cc2cccn2Cc2ccc(Cl)cc2)cc1Cl | 144* | -3 | 61* | 76* | 1 | 0 | 39 | 58* | Gli antag conf=16;SufuKO cytotox=6;Wnt3a cs=-25
CCc1ccc(-n2cnc3cc(C(=O)NCC(OC)OC)ccc32)cc1 | -11 | 6 | -4 | 10 | -2 | -4 | . | .
CC(C)N(Cc1nc(-c2ccc(Cl)cc2)no1)C(=O)CN(C)S(=O)(=O)c1ccc(Cl)cc1 | 0 | 16 | 1 | -1 | 7 | 18 | . | .
Cc1cc(C)cc(NC(=O)CCn2c(=S)[nH]c3ccccc3c2=O)c1 | -11 | 9 | -14 | 65* | -4 | -29 | 15 | .
Cc1ccc2cc(CN(CC3CCCO3)C(=S)Nc3ccccc3)c(=O)[nH]c2c1C (centres undefined) | 61 | -129 | 65* | 85* | 37 | 72* | 86* | 35 | Gli antag conf=81*;SufuKO cytotox=33*;Wnt3a cs=22
SMILES | CSC inhib | 697 NFkB inh | Gli-Sufu antag | Mdm2 MdmX PPI | Jurkat NFkB inh | aSyn UTR inh | Mdm2 MdmX conf | Full FLuc ctr | others
Cc1ccc(S(=O)(=O)N2CCN(C(=O)C(Cc3ccccc3)NC(=O)c3ccccc3)CC2)cc1 (centres undefined) | . | -1 | -19 | -10 | -21 | . | . | .
O=c1c(-n2cncn2)c[nH]n1-c1cccc(Cl)n1 | -3 | 14 | -6 | 19 | -13 | -19 | . | .
Cc1ccc(NS(=O)(=O)c2cc([N+](=O)[O-])ccc2NNC(=S)Nc2cc(C)ccc2C)c(C)c1 | 80* | -8 | 62* | 94* | 11 | 8 | 88* | 39* | Gli antag conf=51*;SufuKO cytotox=4;Wnt3a cs=62*
CC1Cc2ccccc2N1C(=O)CSc1nc2c(c(=O)n(C)c(=O)n2C)n1Cc1ccc(F)cc1 (centres undefined) | 9 | -11 | -17 | 72* | 0 | -1 | 47* | 71*
CN1CCN(C(=O)CN(CCc2ccccc2)S(C)(=O)=O)CC1 | . | 6 | 3 | 16 | -19 | -11 | . | .
CCc1ccccc1NC(=O)CSc1nnc(-c2cc(C)[nH]n2)n1N | -1 | -6 | -2 | -16 | 19 | -5 | . | .
COc1cccc2c(N/N=C/c3ccc(O)c(O)c3)cc(C)nc12 | -8 | -25 | -12 | 5 | -26 | -54 | . | .
Cc1c(C(=O)N2CCOCC2)sc(NC(=O)c2ccccc2F)c1C#N | . | -3 | 8 | 2 | 5 | 10 | . | .
COc1ccc(NC(=O)CCNS(=O)(=O)c2cccc3nonc23)cc1 | -11 | 7 | 14 | 16 | 15 | -16 | . | .
Cc1ccc(-c2ccc(=O)n(CC(=O)N3CCN(c4cc(Cl)ccc4C)CC3)n2)cc1 | 3 | -5 | -2 | 29 | 10 | 24 | . | .
CCOC(=O)c1c(NC(=O)c2ccccc2N(C)S(=O)(=O)c2ccccc2)sc2c1CCCC2 | 69 | -4 | 52 | 55* | 26 | 12 | 60* | 66* | Gli antag conf=14;SufuKO cytotox=15;Wnt3a cs=-35
CCNC(=O)c1ccc(NS(=O)(=O)c2ccc3[nH]c(=O)[nH]c3c2)cc1 | -7 | 24 | 12 | 23 | 0 | -31 | . | .
